Active and inactive are the calls of the source. Rule for the calls: active = hit-call score of the fitted dose curve at least 0.9, where 1 is the maximum; inactive = score below 0.9.

Myc proto-oncogene protein (Homo sapiens), sequence (P01106 whole entry, looked up, the tested form may be a part): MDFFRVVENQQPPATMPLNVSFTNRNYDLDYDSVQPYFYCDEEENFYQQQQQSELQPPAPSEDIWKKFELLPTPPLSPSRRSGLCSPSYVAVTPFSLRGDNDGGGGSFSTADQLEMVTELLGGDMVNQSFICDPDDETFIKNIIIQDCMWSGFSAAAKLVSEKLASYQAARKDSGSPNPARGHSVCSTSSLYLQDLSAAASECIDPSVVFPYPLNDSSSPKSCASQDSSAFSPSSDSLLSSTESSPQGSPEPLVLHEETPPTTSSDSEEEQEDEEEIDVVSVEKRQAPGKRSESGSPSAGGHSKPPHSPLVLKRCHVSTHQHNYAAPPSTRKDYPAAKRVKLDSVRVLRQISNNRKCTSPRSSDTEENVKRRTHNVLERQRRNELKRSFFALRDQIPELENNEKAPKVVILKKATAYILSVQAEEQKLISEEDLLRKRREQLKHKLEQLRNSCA

The target of the first assay is Nuclear respiratory factor 1 (Homo sapiens) (UniProt Q16656). Briefly: ATG_NRF1_CIS: Attagene CIS-FACTORIAL HepG2 Assay for human Nuclear Respiratory Factor 1 (NRF1) Orphan Gene (AID 2282987). To be noted: HepG2 NRF1 cis-element reporter, Attagene multiplex; actives raise or lower the signal. An outline of the steps: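 Endogenous NRF1-driven reporter transcription measured in transiently transfected human HepG2 liver cells. Readout: reporter mRNA by RT-PCR and capillary electrophoresis with fluorescence detection, 24 h post-dosing. Gain or loss of signal fitted relative to DMSO baseline.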
Nuclear respiratory factor 1 (Homo sapiens), sequence (Q16656 whole entry, looked up): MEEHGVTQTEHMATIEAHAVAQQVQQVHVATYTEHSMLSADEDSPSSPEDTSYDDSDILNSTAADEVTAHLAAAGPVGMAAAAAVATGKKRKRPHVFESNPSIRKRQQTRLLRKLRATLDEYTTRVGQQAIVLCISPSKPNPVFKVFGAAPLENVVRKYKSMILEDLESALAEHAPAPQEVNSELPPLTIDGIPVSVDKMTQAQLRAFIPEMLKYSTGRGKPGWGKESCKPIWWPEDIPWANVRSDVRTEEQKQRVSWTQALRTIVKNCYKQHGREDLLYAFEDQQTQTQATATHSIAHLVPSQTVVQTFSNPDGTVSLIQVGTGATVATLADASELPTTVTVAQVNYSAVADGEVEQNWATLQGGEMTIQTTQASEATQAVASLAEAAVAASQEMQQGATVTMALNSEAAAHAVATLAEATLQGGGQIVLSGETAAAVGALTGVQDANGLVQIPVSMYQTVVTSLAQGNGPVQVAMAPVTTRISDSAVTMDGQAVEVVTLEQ
Consider `Cc1cnc(C2=NC(C)(C(C)C)C(=O)N2)c(C(=O)O)c1` (stereo not drawn), for which the molecule was called inactive.

For `CNC(=O)Oc1cccc2ccccc12`, the molecule was classed as inactive.

On to `N#Cc1c(Cl)cccc1Cl`, for which the result was inactive.

Turning to `CC1(C)C(C(=O)OC(C#N)c2cccc(Oc3ccccc3)c2)C1(C)C` (stereo not drawn), the molecule was classed as inactive.

For the molecule `O=C(O)c1c(Cl)ccc2cc(Cl)cnc12`, the call was inactive.

With `Nc1c(Cl)c(F)nc(OCC(=O)O)c1Cl`, the result was inactive.

In the case of `CCCCC(O)(Cn1cncn1)c1ccc(Cl)cc1Cl` (stereo not drawn), the outcome was inactive.

As to `CCC(C)n1c(=O)[nH]c(C)c(Br)c1=O` (stereo not drawn), the call was inactive.

In the case of `CN/C(=N\[N+](=O)[O-])NCc1cnc(Cl)s1`, the outcome was inactive.

For the molecule `Clc1nc(Cl)nc(Nc2ccccc2Cl)n1`, the outcome was inactive.

As for `CN=C=S`, the molecule was called inactive.

On to `CC(C)Nc1nc(Cl)nc(NC(C)C)n1`, for which the molecule was called inactive.

With `O=C1C2CC=CCC2C(=O)N1SC(Cl)(Cl)Cl` (stereo not drawn), the call was inactive.

Take `CCOc1nc(C(Cl)(Cl)Cl)ns1`: the molecule was called inactive.

In the case of `CCN(CC)c1nc(C)cc(OP(=S)(OC)OC)n1`, the result was inactive.

Tested on in the next assay: not listed separately
Briefly: ATG_NFI_CIS: Attagene CIS-FACTORIAL HepG2 Assay for human Nuclear Factor I (NFI) (AID 2282989). To be noted: HepG2 cis-regulatory reporter, NFI response element transcription; actives raise or lower the signal. An outline of the steps:
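Cells: human liver HepG2, transiently transfected with promoter-regulated reporter transcription units. Exposure 24 h. Detection: fluorescent RT-PCR products separated by capillary electrophoresis, normalised to DMSO negative control.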
Regarding `CNC(=O)N(C)c1nnc(C(C)(C)C)s1`, the result was inactive.

On to `O=P(O)(O)CCCl`, for which the result was inactive.

As to `CCN(CC)C(=O)C(C)Oc1cccc2ccccc12` (stereo not drawn), the outcome was inactive.

For `Nc1cnn(-c2ccccc2)c(=O)c1Cl`, the molecule was called inactive.

Consider `COc1ccc(-c2ccccc2)cc1NNC(=O)OC(C)C`, for which the molecule was classed as inactive.

For `CCNP(=S)(OC)O/C(C)=C/C(=O)OC(C)C` (stereo not drawn), the molecule was classed as inactive.

For the molecule `COC(=O)c1c(C(F)F)nc(C(F)(F)F)c(C2=NCCS2)c1CC(C)C`, the molecule was classed as inactive.

Consider `CCOc1cc(C(C)(C)C)ccc1C1COC(c2c(F)cccc2F)=N1` (stereo not drawn), for which the call was inactive.

As for `CCSC(=O)N1CCCCCC1`, the result was inactive.

Consider `CC1(C)C(C(=O)OC(C#N)c2cccc(Oc3ccccc3)c2)C1(C)C` (stereo not drawn), for which the outcome was inactive.

For the molecule `O=C(O)c1c(Cl)ccc2cc(Cl)cnc12`, the molecule was classed as inactive.

With `CCC(C)n1c(=O)[nH]c(C)c(Br)c1=O` (stereo not drawn), the molecule was classed as inactive.

Regarding `CN=C=S`, the result was inactive.

Regarding `O=C1C2CC=CCC2C(=O)N1SC(Cl)(Cl)Cl` (stereo not drawn), the result was inactive.

In a further assay the target is Myc proto-oncogene protein (Homo sapiens) (UniProt P01106). Briefly: ATG_Myc_CIS: Attagene CIS-FACTORIAL HepG2 Assay for human Myelocytomatosis (Myc) Proto-Oncogene Transcription Factor (AID 2282990). To be noted: HepG2, Attagene cis-reporter transcription factor activity; actives raise or lower the signal. Put shortly:
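After 24 h chemical treatment of HepG2 cells carrying multiplexed cis-regulated reporter constructs, reporter transcripts quantified by RT-PCR and capillary electrophoresis of fluorescent fragments. Gain or loss fitted against DMSO baseline.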
For `CCNC(=O)NC(=O)C(C#N)=NOC`, the call was inactive.

In the case of `CNC(=O)N(C)c1nnc(C(C)(C)C)s1`, the molecule was classed as inactive.

As for `C=CCOC(=O)C(C)(C)OC(=O)c1cc(-n2c(=O)cc(C(F)(F)F)n(C)c2=O)ccc1Cl`, the molecule was called inactive.

For the molecule `O=P(O)(O)CCCl`, the result was inactive.

On to `CCN(CC)C(=O)C(C)Oc1cccc2ccccc12` (stereo not drawn), for which the result was inactive.

As for `Clc1cccc(C(Cl)(Cl)Cl)n1`, the molecule was classed as inactive.

As for `Nc1cnn(-c2ccccc2)c(=O)c1Cl`, the molecule was classed as inactive.

On to `Cn1c(-c2ccccc2)cc(-c2ccccc2)[n+]1C`, for which the call was inactive.

For `CC1(C)CON(Cc2ccccc2Cl)C1=O`, the molecule was called inactive.

Take `OC(c1ccc(Cl)cc1)(c1ccc(Cl)cc1)C(Cl)(Cl)Cl`: the result was inactive.

Regarding `COC(=O)N(C(=O)N1CO[C@@]2(C(=O)OC)Cc3cc(Cl)ccc3C2=N1)c1ccc(OC(F)(F)F)cc1`, the outcome was inactive.

With `COc1ccc(-c2ccccc2)cc1NNC(=O)OC(C)C`, the molecule was classed as inactive.

Turning to `CCNP(=S)(OC)O/C(C)=C/C(=O)OC(C)C` (stereo not drawn), the molecule was called inactive.

In the case of `COC(=O)c1c(C(F)F)nc(C(F)(F)F)c(C2=NCCS2)c1CC(C)C`, the molecule was called inactive.

Take `CCOc1cc(C(C)(C)C)ccc1C1COC(c2c(F)cccc2F)=N1` (stereo not drawn): the result was inactive.

Turning to `COC(=O)NS(=O)(=O)c1ccc(N)cc1`, the molecule was classed as inactive.

On to `COP(=O)(OC)O/C(C)=C/C(=O)N(C)C`, for which the molecule was called inactive.

Take `Cc1ccc(N=CN(C)C=Nc2ccc(C)cc2C)c(C)c1`: the outcome was inactive.

As to `CCSC(=O)N1CCCCCC1`, the molecule was called inactive.

As for `COCC(C)N(C(=O)CCl)c1c(C)csc1C` (stereo not drawn), the molecule was classed as inactive.

`CCOC(=O)C(C)OC(=O)c1cc(Oc2ccc(C(F)(F)F)cc2Cl)ccc1[N+](=O)[O-]` (stereo not drawn): the call was inactive.

Regarding `Cc1cnc(C2=NC(C)(C(C)C)C(=O)N2)c(C(=O)O)c1` (stereo not drawn), the call was inactive.

As for `CNC(=O)Oc1cccc2ccccc12`, the molecule was called inactive.

For the molecule `N#Cc1c(Cl)cccc1Cl`, the molecule was called inactive.

`CC1(C)C(C(=O)OC(C#N)c2cccc(Oc3ccccc3)c2)C1(C)C` (stereo not drawn): the molecule was classed as inactive.

As to `O=C(O)c1c(Cl)ccc2cc(Cl)cnc12`, the molecule was classed as inactive.

Turning to `Nc1c(Cl)c(F)nc(OCC(=O)O)c1Cl`, the molecule was classed as inactive.

For the molecule `CCCCC(O)(Cn1cncn1)c1ccc(Cl)cc1Cl` (stereo not drawn), the molecule was classed as inactive.

For `CCC(C)n1c(=O)[nH]c(C)c(Br)c1=O` (stereo not drawn), the molecule was classed as inactive.

Turning to `CN/C(=N\[N+](=O)[O-])NCc1cnc(Cl)s1`, the result was inactive.

In the case of `Clc1nc(Cl)nc(Nc2ccccc2Cl)n1`, the result was inactive.

Turning to `CN=C=S`, the molecule was classed as inactive.

Consider `CC(C)Nc1nc(Cl)nc(NC(C)C)n1`, for which the call was inactive.

On to `O=C1C2CC=CCC2C(=O)N1SC(Cl)(Cl)Cl` (stereo not drawn), for which the molecule was classed as inactive.

Take `CCOc1nc(C(Cl)(Cl)Cl)ns1`: the molecule was classed as inactive.

Turning to `CCN(CC)c1nc(C)cc(OP(=S)(OC)OC)n1`, the call was inactive.

Tested on in a further assay: not listed separately
Briefly: ATG_NF_kB_CIS: Attagene CIS-FACTORIAL HepG2 Assay for human Nuclear Factor Kappa B (NF-kB) (AID 2282991). As to conditions: HepG2 Attagene cis-factorial NF-kB reporter mRNA; actives raise or lower the signal. An outline of the steps:
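Read-out: reporter transcript levels quantified by RT-PCR plus capillary electrophoresis of 6-FAM-labelled, HpaI-cut fragments. Transfected HepG2 cells, 24 h compound exposure, endogenous NF-kB-driven cis element; gain or loss scored versus DMSO.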
Regarding `CC1(C)CON(Cc2ccccc2Cl)C1=O`, the result was inactive.

As for `CCNP(=S)(OC)O/C(C)=C/C(=O)OC(C)C` (stereo not drawn), the outcome was inactive.

Turning to `COC(=O)c1c(C(F)F)nc(C(F)(F)F)c(C2=NCCS2)c1CC(C)C`, the molecule was classed as inactive.

As for `CCOC(=O)C(C)OC(=O)c1cc(Oc2ccc(C(F)(F)F)cc2Cl)ccc1[N+](=O)[O-]` (stereo not drawn), the result was inactive.

Take `N#Cc1c(Cl)cccc1Cl`: the molecule was called inactive.

As for `CCCCC(O)(Cn1cncn1)c1ccc(Cl)cc1Cl` (stereo not drawn), the molecule was classed as inactive.

Turning to `CCC(C)n1c(=O)[nH]c(C)c(Br)c1=O` (stereo not drawn), the molecule was classed as inactive.

In the case of `O=C1C2CC=CCC2C(=O)N1SC(Cl)(Cl)Cl` (stereo not drawn), the outcome was inactive.

Source of the values: PubChem BioAssay (EPA / NIEHS).
